# Eya2 inh: inhibitors of human Eya2 phosphatase activity. 330,000 tested, 0.006% active. AID 488837. O00167. Potency, µM (top dose mostly 76.9 µM), for inactives: at the highest dose activity, negative = inhibition, actives largely listed as inhibitors. recombinant Eya2, OMFP fluorescence dephosphorylation (OMFP is methylfluorescein phosphate); note: potency is the fitted concentration of half-maximal effect
#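 Eya2 (0.2 uM) preincubated 10 min at ambient with compound, then OMFP substrate added at 50 uM; 10 min reaction in 50 mM HEPES pH 7.5, 50 mM NaCl, 5 uM MgCl2, 0.05% BSA, 1 mM DTT. Fluorescence read at Ex 485/Em 525 nm.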
# uPA generation: inhibitors of cell surface uPA generation. cell surface uPA generation assay, qHTS. Potency, µM (top dose mostly 38.3 µM), for inactives: at the highest dose activity change, negative = inhibition, most hits filed as inhibitors. 330,000 tested, 0.31% active. AID 540303; active = well fitted inhibition curve with a large enough effect; inconclusive = small, poorly fitted or top-dose-only effect; inactive = no such curve, though single readings can be large or run the other way; tested in mouse RAW 264.7 cells; note: potency is the fitted concentration of half-maximal effect; nearly all actives have a fitted effect of over 55% in size
# CtBP-E1A inh: CtBP/E1A binding inhibition. 340,000 tested, 0.49% active. AID 651724. activity change, % (concentration not given with the values). AlphaScreen GST-E1A/His-CtBP binding, 1536-well; active compounds read low; in the data active = activity change below about -65%; inconclusive = mostly about -30% to -63%
#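 Protein mix (5X: 125 nM each GST-E1A, His-CtBP) was incubated with pinned compound 2 h at 37 deg C in dark, in 50 mM Tris pH 8.0 buffer with 300 mM NaCl. Glutathione donor and nickel acceptor beads followed; AlphaScreen signal read after 1 h.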
# L3MBTL1 inh: L3MBTL1 (human) inhibition; AlphaScreen L3MBTL1–H3K9me1 peptide binding; Potency, µM (titrated, usually from 57.1 µM), without a hit: at the top dose activity, negative = inhibition, hits mostly inhibitors; 230,000 tested, 0.66% active; AID 485360; note: potency is the fitted concentration of half-maximal effect; nearly all actives have a fitted effect of over 60% in size
# Target sequence (Q9Y468 whole entry, looked up): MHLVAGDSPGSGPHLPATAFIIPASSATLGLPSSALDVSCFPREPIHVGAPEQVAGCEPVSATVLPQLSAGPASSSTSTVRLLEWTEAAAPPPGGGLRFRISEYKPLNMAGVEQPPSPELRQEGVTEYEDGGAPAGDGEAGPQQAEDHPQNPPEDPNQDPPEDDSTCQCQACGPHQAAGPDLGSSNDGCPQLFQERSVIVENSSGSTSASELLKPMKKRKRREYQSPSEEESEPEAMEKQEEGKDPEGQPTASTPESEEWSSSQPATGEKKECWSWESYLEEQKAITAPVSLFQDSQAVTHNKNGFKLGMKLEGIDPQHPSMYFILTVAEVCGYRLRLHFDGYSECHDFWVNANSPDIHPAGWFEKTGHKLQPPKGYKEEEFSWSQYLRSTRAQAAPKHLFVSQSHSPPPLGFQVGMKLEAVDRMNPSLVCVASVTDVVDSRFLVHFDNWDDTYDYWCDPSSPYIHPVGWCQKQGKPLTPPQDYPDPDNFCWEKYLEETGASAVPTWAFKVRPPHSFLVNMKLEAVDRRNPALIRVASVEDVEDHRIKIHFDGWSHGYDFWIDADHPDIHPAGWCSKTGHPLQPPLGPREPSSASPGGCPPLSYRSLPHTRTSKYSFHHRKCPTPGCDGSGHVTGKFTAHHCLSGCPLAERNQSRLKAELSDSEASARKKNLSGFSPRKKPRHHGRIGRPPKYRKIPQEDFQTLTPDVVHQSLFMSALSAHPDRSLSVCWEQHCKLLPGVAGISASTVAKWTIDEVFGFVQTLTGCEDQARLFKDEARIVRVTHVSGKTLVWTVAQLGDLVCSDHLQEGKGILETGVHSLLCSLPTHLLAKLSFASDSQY
#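 L3MBTL1 50 nM + b-AHA-H3(1-15)K9me1 75 nM, 30 min RT; compound added, 30 min RT; streptavidin donor/Ni-chelate acceptor beads 10 ug/mL each final, 30 min RT dark; AlphaScreen read.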
# Six1-Eya2 blk: blocks human Six1 binding to Eya2 | Q15475+O00167 | AlphaScreen GST-Six1/His-Eya2 binding, biochemical; active compounds read low | activity change, % (concentration not given with the values) | 360,000 tested, 0.56% active | AID 651725; in the data active = activity change below about -65%; inconclusive = mostly about -30% to -63%
#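 AlphaScreen luminescence read after one hour at 37 °C in darkness. Pin-transferred compounds met GST-Six1 and His-Eya2 protein (5X stock 250 nM/500 nM) plus glutathione donor and Ni-chelate acceptor beads (5X, 50 ug/mL).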
# USP2a inh: blocks human ubiquitin-specific protease USP2a; 330,000 tested, 0.01% active; Potency, µM (doses to about 38.3 µM), inactives show top-dose activity change, negative = inhibition, usual class: inhibitors; O75604; USP2 core, Ub-CHOP2 coupled fluorogenic reporter, 485/531;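 note: potency is the fitted concentration of half-maximal effect; plate controls were DMSO wells for no effect and full inhibition by NEM control for full effect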
#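 Deubiquitinase activity read as fluorescence (485/531 nm) after Ub-CHOP2 cleavage activates the enterokinase reporter on its substrate; USP2 core 10nM, Ub-CHOP2 and substrate 25nM each, 30min compound preincubation then 60min RT; data normalized to NEM, curves fitted.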
# Numbers without * were called inactive; ? = inconclusive; . = no result given; ! = not confirmed by another sample. The list is not random: actives were taken first. Their share in the collection is about 1.2%. Unless noted, calls come from the whole dose curve; as a rule, active = well fitted curve in the direction sought with a large enough effect; inconclusive = small, poorly fitted or top-dose-only effect, or another doubt; inactive = no such curve, though single readings can be large; an effect the other way counts as inactive or inconclusive. Unless noted, % is set by controls: 0 for no effect and ±100 for the full control effect.
SMILES,Eya2 inh,uPA generation,CtBP-E1A inh,L3MBTL1 inh,Six1-Eya2 blk,USP2a inh
O=C1CC(c2cccc(Br)c2)c2cc3c(cc2N1)CCC3 (centres undefined),-14%,?,0,24%,-7,-12%
Cc1ccc(N2C(=O)/C(=C/c3ccc(CN(CCC#N)S(C)(=O)=O)o3)C(=O)NC2=S)cc1,-3%,2%,-15,32µM*,?,3%
COc1ccc(-c2ccoc2)cc1[C@H]1[C@H]2C=CC[C@@H](C)[C@@H]2C(=O)N1Cc1ccccc1,-16%,?,?,.,-16,5%
COc1cccc(CN2C(=O)[C@@H]3Cc4c([nH]c5ccccc45)C(C)(C)N3C2=O)c1,.,-7%,.,.,.,.
Nc1nc(Nc2ccccc2F)sc1C(=O)c1ccccc1,-9%,?,-11,.,-1,-1%
COc1ccc(Cn2c(O)c(/C=N/NC(=O)c3ccccc3)c(=O)[nH]c2=O)cc1,1%,-11%,-85*,-1%,?,2%
Nc1cccc(-c2nc3ccc(C(=O)c4ccccc4)cc3[nH]2)c1,-7%,2µM*,.,-13%,-5,0%
CCN(CC)Cc1c[nH]c2ccccc12,8%,0%,8,-1%,-1,-4%
c1ccc(CN2CCN(CCCNc3ccc4nnc(-c5ccccc5)n4n3)CC2)cc1,0%,?,-27,-4%,-69*,0%
COc1ccc(Cn2c(O)c(C=NCCN3CCOCC3)c(=O)[nH]c2=O)cc1,-6%,5%,1,-4%,5,1%
NC(Cc1ccc(Cl)cc1)c1csc(Nc2ccccn2)n1 (centres undefined),.,.,-68*,.,?,.
CCN1CCN(c2cc(C)c3cc(NC(=O)c4ccc(OC)c(OC)c4)ccc3n2)CC1,2%,7.9µM*,4,.,-13,4%
C[C@@H]1C[C@@H]([C@H](O)CC2CC(=O)NC(=O)C2)C(=O)[C@@H](C)C1,17%,0.5µM*,2,8%,3,5%
Cc1cc(C)c(CN2CCN(C(=O)Cn3cnc4c(NCc5ccccc5)ncnc43)CC2)c(C)c1,-2%,?,-8,-2%,-16,0%
O=C(N/N=C/c1c(O)n(Cc2ccc(F)cc2)c(=O)[nH]c1=O)c1ccccc1O,-4%,1%,?,6%,-88*,0%
COc1ccc([C@H]2CC(=O)C=C(/C=C/Cc3ccccc3)C2)cc1,8%,?,-2,1%,2,1%
CC(C)C[C@H]1CN=C(Nc2ccccc2)N1CCC(C)c1ccccc1 (some centres undefined),4%,?,0,6%,-2,0%
CN(CCc1ccccc1)C(=O)c1ccc(NC(=O)Cc2ccc([N+](=O)[O-])cc2)cc1,-12%,?,-2,-5%,-9,3%
Cc1cc(/C=C2\C(=O)NC(=O)N(c3ccc(Br)cc3)C2=O)c(C)n1-c1cc(C(=O)O)cc(C(=O)O)c1,7%,-4%,.,.,-84*,-1%
COc1cc2c(cc1O)C[C@H]1NCCc3cc4c(c-2c31)OCO4,2%,?,-79*,35µM*,-65*,2%
CN(C)[C@@H]1C(=O)C(C(N)=O)=C(O)[C@@]2(O)C(=O)C3=C(O)c4c(O)cccc4[C@@](C)(O)[C@H]3[C@H](O)[C@@H]12,18%,-3%,-67*!,1µM*!,?,?
CN1C(=O)/C(=C/c2cccn2-c2ccc3ccccc3c2)C(=O)NC1=S,-22%,-2%,-21,?,-79*,-10%
CCOC(=O)c1c(N2C(=O)C=CC2=O)sc(C)c1C,-1%,?,-12,-8%,-13,2%
O=C(N/N=C/c1c(O)n(CCc2ccc(F)cc2)c(=O)[nH]c1=O)c1ccccc1,2%,3%,-5,.,-9,0%
NC(Cc1ccccc1)c1csc(Nc2ccccn2)n1 (centres undefined),.,.,-90*,.,-86*,.
SMILES,Eya2 inh,uPA generation,CtBP-E1A inh,L3MBTL1 inh,Six1-Eya2 blk,USP2a inh
Fc1ccc(C[n+]2c(-c3ccccc3)cc(-c3ccccc3)cc2-c2ccccc2)cc1,-28%,8.9µM*,-13,-5%,-3,4%
CCC(CC)NCc1c[nH]c2ccccc12,10%,4.5µM*,3,5%,-1,-5%
Cc1cccc(NC(=O)c2nc[nH]c2C(=O)N[C@@H](CCCCNC(=O)OC(C)(C)C)C(=O)OC(C)(C)C)c1,-16%,?,-7,.,-17,-10%
O=C(N/N=C/c1c(O)n(CCc2ccccc2)c(=O)[nH]c1=O)c1ccccc1O,?,24%,.,.,?,4%
CCSc1ccc([C@@H]2[C@@H]3C(=O)N(C)C(=O)[C@@H]3[C@]3(C(=O)OC)CCCCN23)cc1,6%,5%,-23,27%,1,2%
C/C(=N\NP(=S)(c1ccccc1)c1ccccc1)c1ccc(O)cc1O,7%,-2%,-5,.,-1,-1%
Cc1ccc(N2C(=O)NC(=O)/C(=C\c3ccc(N4CCOCC4)cc3)C2=O)cc1,-3%,-3%,5,-9%,12,0%
CC1CC(=O)c2c(cc3c(-c4c(O)cc(O)c5c(O)c6c(cc45)OC(C)CC6=O)c(O)cc(O)c3c2O)O1 (centres undefined),-17%,?,?,0.63µM*,?,-4%
N/C(=N\N=C\c1ccc(O)cc1O)N[N+](=O)[O-],22%,-2%,-83*,.,-74*,4%
COc1cc2c(cc1C=O)OCO2,-11%,-5%,-15,-7%,-7,0%
C/C(=N\NC(=O)c1cc(-c2cccnc2)nc2ccccc12)c1ccc(O)cc1O,10%,11µM*,-2,-2%,-74*,1%
CCN(CC)C(=O)CC(c1ccc(N(C)C)cc1)c1c(OC)cc(OC)c2c(-c3ccccc3)cc(=O)oc12 (centres undefined),-20%,?,?,.,?,-12%
CN(C)[C@@H]1C(=O)C(C(N)=O)=C(O)[C@@]2(O)C(=O)C3=C(O)c4c(O)ccc(Cl)c4[C@@](C)(O)[C@H]3C[C@@H]12,-18%,-7%,-11,.,-7,-1%
Cc1ccc(N2C(=O)NC(=O)/C(=C\c3ccc([N+](=O)[O-])o3)C2=O)cc1,13%,.,.,3.5µM*,.,12%
Cc1ccc(/C=C2\C(=O)NC(=S)N(c3ccc(F)cc3)C2=O)o1,7%,-17%,.,16µM*,6,-1%
O=c1cc(CSc2ccc(Cl)cc2)nc(-c2ccccn2)[nH]1,-11%,?,.,.,-93*,-1%
NC(Cc1ccccc1)c1nc2ccccc2[nH]1 (centres undefined),2%,-1%,-6,.,-14,1%
